The text below walks through data of the supplement of paper PMC10338343.

± gives the standard deviation.
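Also: 1 nM active piRISC with 0.1 nM target library at 33 °C single turnover.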

The subject of the assay is MILI (PIWIL2) piRISC loaded with L1MC piRNA (26 nt). Nature of the assay: pre-steady-state target cleavage rate (min^-1); guide: L1MC piRNA 5'p-UAACUAAAUACUAUGCAAGCUGUAGG; MIWI and MILI are mouse PIWI proteins and EfPiwi is from a freshwater sponge; tags in brackets are library labels; higher = faster piRNA-guided slicing of the target. The settings on record: auxiliary factor: 500 nM mouse GTSF1. The method, boiled down:
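In HEPES–potassium acetate buffer at 33 °C, […] transcribed, DNA-blocked target RNA library was mixed with 1 nM active affinity-purified piRISC carrying one synthetic guide, with or without 500 nM GTSF1 partner protein, for 0–8 or 0–960 min. Uncleaved targets were sequenced and normalised to depth and to weakly complementary targets; three trials were pooled and k3 was capped at 0.0001 min^-1. The pre-steady-state cleavage rate followed from a burst-and-steady-state fit.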
On to UCCUGGAUGUGCUUGCAUAGUAUUAAGAAA, for which the “pre-steady-state target cleavage rate” value was 0.00586 ± 0.0036.

Regarding UCCUGGUACAGCUUGGAUACUAUUUAGUUA, the “pre-steady-state target cleavage rate” value was 0.153 ± 0.059.

Turning to UCCUGGAUGUCGAUGCAUAGUAUAAUGUUA, the “pre-steady-state target cleavage rate” value turned out to be 0.031 ± 0.012.

For UCCUGGAUGUCCUUGCAUAGUUAUUAGUUA, the “pre-steady-state target cleavage rate” value is 0.00901 ± 0.004.

In the case of UCCUGGAUGUCGAAGCAUAGUAUUUCGUUA, the “pre-steady-state target cleavage rate” value came out at 0.00855 ± 0.0046.

UCCUGGAUGUCGUUCCAUAGUAUUUAGUUA: the “pre-steady-state target cleavage rate” value is 0.00992 ± 0.0041.

Regarding UCCUGGAUCAGCUUGGAUAGAAUUUAGUUA, the “pre-steady-state target cleavage rate” value came to 0.0242 ± 0.0065.

As for UCCUGGAUGUCCUUGCAUAGUAUAUAGAUA, the “pre-steady-state target cleavage rate” value was 0.0132 ± 0.0063.

Regarding UCCUCCUACAGCUUGGUUAGUAUUUUCAAA, the “pre-steady-state target cleavage rate” value was 0.0137 ± 0.007.

Turning to UCCUGGAACAGCUUGCAUAGUAAAAACAAA, the “pre-steady-state target cleavage rate” value is 0.0763 ± 0.031.

With UCCUCCUACAGCUUCCAUAGUUUUUAGUUA, the “pre-steady-state target cleavage rate” value came out at 0.0195 ± 0.0081.

UCCUGGUACAGCAAGCAUAGUAUUUAGAAA: the “pre-steady-state target cleavage rate” value stood at 0.104 ± 0.031.

Take UCCUGGAUGAGCUUGCAUAGUAUUCUAGUUA: the “pre-steady-state target cleavage rate” value was found to be 0.165 ± 0.029.

Take UCCUGGAUGUCGUAGCAUAGUAAUUAGUUA: the “pre-steady-state target cleavage rate” value was found to be 0.0159 ± 0.0054.

Regarding UCCUCCUACAGCUACGAUAGUAUUUAGUAA, the “pre-steady-state target cleavage rate” value stood at 0.174 ± 0.024.

Take UCCUGGUACAGCUUGCUUAGUAUUUACUUA: the “pre-steady-state target cleavage rate” value came out at 0.191 ± 0.038.

UCCUGGAUCAGCUUGCAUAGUAUAAUGUAA: the “pre-steady-state target cleavage rate” value worked out at 0.0214 ± 0.0079.

As to UCCUGGAACAGCUUGCUAUGUAUUUAGAAA, the “pre-steady-state target cleavage rate” value is 0.00873 ± 0.0046.

In the case of UCCUGGAUGUCGAACCAUAGUUUUUUGUUA, the “pre-steady-state target cleavage rate” value is less than 0.0001.

With UCCUCCUUGUGCUUGCAUAGUAUUUUCAAA, the “pre-steady-state target cleavage rate” value was 0.0192 ± 0.0073.

As for UCCUGGAUGUCGUUGCAUAGUAUUAUGUUA, the “pre-steady-state target cleavage rate” value turned out to be 0.156 ± 0.045.

Take UCCUGCUACAGCUUGCAUUCUAUUUAGUAA: the “pre-steady-state target cleavage rate” value amounted to 0.0252 ± 0.0088.

Regarding UCCUGGAUCAGCUUGCAUUGUAUUUUCAAA, the “pre-steady-state target cleavage rate” value stood at 0.00931 ± 0.0046.

Take UCCUGGAACAGCUACGAUAGUAUUUAGUAA: the “pre-steady-state target cleavage rate” value came out at 0.142 ± 0.02.
